Assay results taken from PubChem BioAssay (NCATS).
Inconclusive results are not listed. A call without a number means that no potency is given here. Unmarked numbers belong to inactive results. Active and inactive are the calls of the source. Calls follow the shape of the dose curve; as a rule, active = well fitted curve in the direction sought with a large enough effect; inconclusive = small, poorly fitted or top-dose-only effect, or another doubt; inactive = no such curve, though single readings can be large; an effect the other way counts as inactive or inconclusive.

What was measured:
[1] = target: Cellular tumor antigen p53 (Homo sapiens) (UniProt P04637); experiment: Primary qHTS for small molecule compounds that upregulate eGFP-tagged delta133p53alpha (in N-terminal) cells. (AID 2060322); conditions: NCI-H358 eGFP-delta133p53alpha fluorescence, 24 h; activation: stronger effect = higher value; also: nearly all actives have a fitted effect of over 75% in size; also: potency is read from the fitted curve at half-maximal effect; as to activation: series mostly up to about 56 µM
How it was run: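 NCI-H358 cells pre-induced 24 h with 10 ng/ml doxycycline to express N-terminal eGFP-delta133p53alpha, then dosed 24 h at 37C without doxycycline; fixed, Hoechst-stained, GFP intensity by laser scanning cytometry, normalized to DMSO (0%) and 57.5 uM 5-azacytidine (100%).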

[2] = target: Aldehyde dehydrogenase, mitochondrial (Homo sapiens) (UniProt P05091); experiment: qHTS for Inhibitors of the Aldehyde Dehydrogenase Family (ALDH2) Primary screen (AID 2061308); also: nearly all actives have a fitted effect of over 55% in size
[3] = target: Retinaldehyde dehydrogenase 3 (Homo sapiens) (UniProt P47895); experiment: qHTS for Inhibitors of the Aldehyde Dehydrogenase Family (ALDH1A3) Validation screen (AID 2061312); also: nearly all actives have a fitted effect of over 45% in size; also: potency is read from the fitted curve at half-maximal effect
[4] = target: Retinaldehyde dehydrogenase 3 (Homo sapiens) (UniProt P47895); experiment: qHTS for Inhibitors of the Aldehyde Dehydrogenase Family (ALDH1A3) Primary screen (AID 2061315)

Cellular tumor antigen p53 (Homo sapiens), sequence (P04637 whole entry, looked up): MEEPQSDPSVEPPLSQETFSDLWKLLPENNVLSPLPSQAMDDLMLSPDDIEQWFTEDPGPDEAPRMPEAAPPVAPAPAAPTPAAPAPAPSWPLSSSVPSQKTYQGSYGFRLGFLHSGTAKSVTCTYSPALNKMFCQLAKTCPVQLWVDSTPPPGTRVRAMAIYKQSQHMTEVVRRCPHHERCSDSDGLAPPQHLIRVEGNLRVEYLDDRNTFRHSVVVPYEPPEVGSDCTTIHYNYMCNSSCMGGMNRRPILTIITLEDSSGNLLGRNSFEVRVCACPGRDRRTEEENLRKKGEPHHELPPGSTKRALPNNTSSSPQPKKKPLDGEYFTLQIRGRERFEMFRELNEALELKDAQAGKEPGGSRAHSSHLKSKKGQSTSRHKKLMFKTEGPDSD

Row | SMILES | activation [1] [%] | activity change, negative = inhibition [2] | activity change, negative = inhibition [3] | activity change, negative = inhibition [4] | Potency [2] | Potency [3] | Potency [4] | Potency [1]
1 | COc1cc(Nc2nc3c(s2)CCCC3c2ccccc2)ccc1-n1cnc(C)c1 (configuration not stated) | -18.6 | 1.32% [at 11.2 µM] | 6.59% [at 20.1 µM] | 0.24% [at 11.2 µM] |  |  |  | 
2 | CNC(=O)c1ccc2c(c1)CCO[C@H]2CCN1CCN(c2ccc(C(N)=O)cc2)CC1 | 8.11 |  |  |  | inactive | inactive | inactive | 
3 | c1ccc(-c2ncc(CN3CCN(c4ncccn4)CC3)[nH]2)cc1 | -2.39 |  |  |  | inactive | inactive | inactive | 
4 | Cc1cc(-n2c(=O)[nH]c(=O)n(C)c2=O)ccc1Oc1ccc(SC(F)(F)F)cc1 | -10.5 |  |  |  | inactive | inactive | inactive | 
5 | CC[C@H]1OC(=O)[C@H](C)[C@@H](O[C@H]2C[C@@](C)(OC)[C@@H](O)[C@H](C)O2)C(C)[C@@H](O[C@@H]2O[C@H](C)C[C@H](N(C)C)[C@H]2O)[C@](C)(O)C[C@@H](C)CN(C)[C@H](C)[C@@H](O)[C@]1(C)O (some centres not stated) | -5.73 |  |  |  | inactive | inactive | inactive | 
6 | C[C@]12CC[C@@H]3c4ccc(OC(=O)c5ccccc5)cc4CC[C@H]3[C@@H]1CC[C@@H]2O | 14.3 |  |  |  | inactive | inactive | inactive | 
7 | CCOC(=O)c1sc(NC(=O)[C@H](C(C)C)n2c(=O)[nH]c3ccccc3c2=O)nc1C | 14.3 |  |  |  | inactive | inactive | inactive | 
8 | NCc1c[nH]c(=S)n1C1CCc2c(F)cc(F)cc2C1 (configuration not stated) | -0.477 |  |  |  | inactive | inactive | inactive | 
9 | Nc1nc(COC(=O)c2ccc([N+](=O)[O-])cc2)nc(Nc2ccccc2)n1 | 0.477 |  |  |  | inactive | inactive | inactive | 
10 | C=C(F)c1sc(CNCCCNc2cc(=O)c3ccccc3[nH]2)c(C)c1Br | 18.1 |  |  |  | inactive | inactive | inactive | 
11 | Cc1ccccc1CN1CCn2c1nc1c(c2=O)CN(Cc2ccccc2)CC1 | 0.477 |  |  |  | inactive | inactive | inactive | 
12 | Cc1ccnn1-c1ccc(C(=O)N2CCN(S(=O)(=O)c3ccc(Cl)c(C(F)(F)F)c3)CC2)cc1 | -9.07 |  |  |  | inactive | inactive | inactive | 
13 | CCOC(=O)C(CCc1ccccc1)NC1CSC(c2cccs2)CN(CC(=O)O)C1=O (configuration not stated) | -0.477 |  |  |  | inactive | inactive | inactive | 
14 | O=C(Nc1cc(-c2ccccc2)nn1-c1ccccc1)c1ccc([N+](=O)[O-])cc1 | -11 |  |  |  | inactive | inactive | inactive | 
15 | O=C(Nc1ccccc1)c1ccc(Nc2nnc(-c3ccc(O)cc3)c3ccccc23)cc1 | 2.39 |  |  |  | inactive | inactive | inactive | 
16 | CN1CCC(Nc2nc(Nc3ccc(Oc4ccccc4)cc3)c3c(=O)[nH]cc(Br)c3n2)CC1 |  |  |  |  | inactive | inactive | inactive | 10.7 µM (active)
17 | CC(C)(C)c1ccc2c(c1)CC[C@H]2NC(=O)Nc1cccc2[nH]ncc12 | -6.68 |  |  |  | inactive | inactive | inactive | 
18 | COc1cc2nc(N3CCN(C(=O)COc4c(OC)cccc4C(C)C)CC3)nc(N)c2cc1OC | -11 |  |  |  | inactive | inactive | inactive | 
19 | O=[N+]([O-])c1cc(Cl)ccc1S(=O)(=O)N1CCN(Cc2ccccc2)CC1 | 0.955 |  |  |  | inactive | inactive | inactive | 
20 | Nc1nc2c(c(N3CCNCC3)n1)CCC1=C2[C@@H]2CCCC[C@@H]2O1 | -18.1 |  |  |  | inactive | inactive | inactive | 
21 | CCOC(=O)c1ccc(N(C)c2csc(-c3ccccc3)n2)cc1 | 0 |  |  |  | inactive | inactive | inactive | 
22 | C[C@@H]1C(=O)O[C@H]2[C@@H](O)C34[C@H]5C[C@@H](C(C)(C)C)C36[C@@H](OC(=O)[C@@H]6O)O[C@@]4(C(=O)O5)[C@@]12O (some centres not stated) | 5.25 |  |  |  | inactive | inactive | inactive | 
23 | COC(=O)c1ccc2c(c1)[nH]c1ncnc(NCCCN3CCCCC3)c12 | 0.477 |  |  |  | inactive | 31.6 µM (active) | inactive | 
24 | O=[N+]([O-])c1cn2c(n1)OCC(OCc1ccc(OC(F)(F)F)cc1)C2 (configuration not stated) | -10 |  |  |  | inactive | inactive | inactive | 
25 | CC(C)(C)c1ccc(-c2nc3c(N4CCN(Cc5ccc6nccnc6c5)CC4)cccc3[nH]2)cc1 | -2.86 |  |  |  | inactive | inactive | inactive | 
26 | CC1CCN(c2cc(NC(=O)c3ccccc3)ncn2)CC1 | 22.4 |  |  |  | inactive | inactive | inactive | 
27 | COc1ccc(C(=O)N(CCC(C)C)Cc2nc(C)c(C)n2Cc2ccccc2C)c(OC)c1 | 11.5 |  |  |  | inactive | inactive | inactive | 
28 | CCCCc1nc(Cl)c(CO)n1Cc1ccc(-c2ccccc2-c2nnn[nH]2)cc1 | -18.1 |  |  |  | inactive | inactive | inactive | 
